The values below come from PubChem BioAssay AID1159506 (National Center for Advancing Translational Sciences (NCATS), 2015).

Over roughly 59,000 sequences, the read-out has its median near -0.00055; the lowest 2% begin near -2. This is one part of a sample in which the lowest values are shown more often than they occur.

A short description of this experiment: Identification of proteins required for the processing of the EWS-FLI1 nascent transcript.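 Further: robust z of luciferase light less the median z of siRNAs with the same seed.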 The settings on record: TC32 Ewing sarcoma NR0B1-luc vs CMV-luc (EWS-FLI1 target promoter against control promoter), 48 h; screened at 20 nM (by protocol). Summed up: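 Parallel TC32-NR0B1-luc and TC32-CMV-luc reverse transfections with 20 nM siRNA in RPMI-1640/10% FBS, luciferase measured 48 h later. Seed-adjusted z-scores from normalized, z-score-MAD transformed data; AllStars negative and siGL4 controls on each plate.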
Sequence UUGAACUAAACAUAUCAGC against TAB3 gave a seed-corrected z-score of 1.2.

In turn, UCCUGGAUGCGAUUUAUGG against DDRGK1 had a seed-corrected z-score of -0.145.

As for AAACUUAUAGAACUCACUG against CCDC148, the seed-corrected z-score is -0.143.

With UCAUUGUUGAGGUGCGUGA against CDK5R1, the seed-corrected z-score is 1.16.

AACGAUGAUAGAAUUUACG against CLEC16A had a seed-corrected z-score of -2.32.

For the sequence UCUAGACCUAUGGACAGUC against WDFY2, the seed-corrected z-score was -0.0809.

Regarding AAAAGACCAAAGCCCAUGU against RPLP1, the seed-corrected z-score is -2.92.

In turn, UAACAUAAUUAUAACCUCC against ZNF716 returned a seed-corrected z-score of 0.757.

The sequence UACUGGUCCACGGAGAUUU against CSPG4 gave a seed-corrected z-score of 0.0797.

Take UGUAAUACCUGAAUCGGUG against PRKRA: the seed-corrected z-score was -0.234.

AUGGUAGUAAUCGCGGGCG against HSPA12B came in with a seed-corrected z-score of -2.44.

The sequence AACGGGAACACCGACAACA against OPRL1 showed a seed-corrected z-score of -0.00815.

In turn, UCACUUACAAAGCUCAGAG against LUZP1 came in with a seed-corrected z-score of -1.94.

UAUCUUUUCCCAGUUGGAC against MSRB3 yielded a seed-corrected z-score of -2.11.

For the sequence UUAAUGGGAAGUUCUGGUG against ALG8, the seed-corrected z-score was determined as -0.153.

With UAACCUCUGGGUCACAUGC against ACIN1, the seed-corrected z-score is 0.0177.

AGUGGAACAAGAUCUCAGU against NOL6 displayed a seed-corrected z-score of 0.803.

UGGUCAUUUGGUAUGAGGC against CAPRIN2: the seed-corrected z-score was 0.0796.

UAGUUGUCCUGGUCGGAGC against LY6E displayed a seed-corrected z-score of -2.61.

Turning to UAAGGUUAGGUUAGGAAUG against SH3BGRL3, the seed-corrected z-score was -0.0213.

For the sequence UCAGCUGAUAUCUUGUUGC against UBOX5, the seed-corrected z-score stood at 0.0283.

For the sequence UAUCUUGUGGUGGUAGAGC against METTL23, the seed-corrected z-score is 0.782.

With UAAAGGGAAAUUUCCACCA against CDH16, the seed-corrected z-score is 0.815.

In turn, AAAGUGACUAUUGUCAGGU against OR5M10 displayed a seed-corrected z-score of -0.162.

As to UUAGUUGCUGACUUUCUCC against TRAPPC9, the seed-corrected z-score was -2.06.

Sequence UACCCAUCCGCAUCACUGC against CD320 came in with a seed-corrected z-score of 0.0894.

The sequence ACAAUUUUAGCUGUAACCC against OC90 gave a seed-corrected z-score of 0.989.

Sequence ACAGAUCAAAGAACUGUCC against LGALS4 came in with a seed-corrected z-score of 0.144.

The sequence AUCUUGGUCACUGGAGGCG against SFRP5 returned a seed-corrected z-score of -3.64.

Sequence UCUCGUAUGAUAUAAUCUC against HCN1 returned a seed-corrected z-score of 0.749.

UUUGGUUUGGAAAAGGUAC against KMT5A gave a seed-corrected z-score of 0.072.

The sequence AAUUGUCGUAGUCAGUAUC against PAEP came in with a seed-corrected z-score of -0.99.

As for UGCUUAGCUUCUUUAACCC against PLIN2, the seed-corrected z-score is 0.638.

UACAGUGACGAGAAGUUCU against RALGDS: the seed-corrected z-score worked out at 0.583.

Sequence UUCUCUUCAACCCACUUGG against JAKMIP1 yielded a seed-corrected z-score of -2.7.

For UUGCGUUCAGGAAUAUCCG against MARK3, the seed-corrected z-score was 0.476.

As to AGCAGGAUAAAAACGAUCU against TMC4, the seed-corrected z-score is 0.756.

Sequence UUUUGAACCAGGGUAGUUC against GNA15 showed a seed-corrected z-score of 0.0907.

The sequence UCAGCUCGGAUUUCACGGC against SHISA7 returned a seed-corrected z-score of 0.404.

As for AAAUGUGCUCAAACUGUCU against ARL14, the seed-corrected z-score came to -0.125.

As for UUGUCAAAAAGUCCUUUUG against GINS3, the seed-corrected z-score was 0.092.

Regarding UUCGGAUAUAGAGGUAGGC against SNRNP200, the seed-corrected z-score was -2.46.

For the sequence AGUAUUAUCACGUUAGUGG against NUP88, the seed-corrected z-score was -0.85.

AUAGAGCUUAUAGAAGCGG against USP11 showed a seed-corrected z-score of 0.792.

Turning to UGACGUGACAAGCUGAAUG against ALYREF, the seed-corrected z-score was -0.554.

For the sequence UAAACAAUACGUCAGUGCC against OR51T1, the seed-corrected z-score was found to be -0.809.

For the sequence AGUUUAUACAUUCUUUUCC against SPTLC1, the seed-corrected z-score stood at -0.145.

Take UGUUGUAGCAGAAUGAGGA against ARC: the seed-corrected z-score is -3.81.

UCCGAUAGAGGUUAGACCG against PPT2 returned a seed-corrected z-score of -0.518.

UUCUAUCAAAUAUCCUUUG against LOC400940: the seed-corrected z-score came to -0.132.

In turn, UCGCUGAUGAGGAUCUUCC against KCNA10 yielded a seed-corrected z-score of -0.144.

In turn, UCUGCUUGUAGUGAAAGUC against DUSP9 had a seed-corrected z-score of -3.42.

On to UUCGACUUGGUUGCAAUGG against PPBP, for which the seed-corrected z-score is 0.68.

Sequence UCUAGAUACUUAAUGGUGC against LAMP2 had a seed-corrected z-score of 0.192.

For UCUUCGGUCAUGAAUGAGG against TAT, the seed-corrected z-score was -0.586.

As for UUCGAGCUUUCUUAUGUCC against SLC12A6, the seed-corrected z-score was found to be -0.303.

The sequence UGUUGAUAAGUUACCAUCC against GPCPD1 displayed a seed-corrected z-score of 0.968.

In the case of AGACCAUCCCACGAAAUGC against PEBP1, the seed-corrected z-score was -1.22.

For AGACAUAACACCUUCUUCA against RPL10A, the seed-corrected z-score is -2.86.

UCUUCUUUAGUCUUCCUGC against STMND1 displayed a seed-corrected z-score of -1.04.

Sequence UUUCUUUUCGGCUCUAGGG against NKX2-5 displayed a seed-corrected z-score of -1.12.

Take UAUGGGUCUACCGUCACAC against MIOS: the seed-corrected z-score is -1.14.

Turning to UAUUAGCACAGUGUAAGGC against PDE10A, the seed-corrected z-score came to -0.276.

UUCCAAGACAGAAAUGAGG against DNHD1 displayed a seed-corrected z-score of 0.456.

In turn, UCGGCGAUGUAGGAGAUGG against APBA2 registered a seed-corrected z-score of 0.0663.

For UUUGAGUAGAGCAGCAUCC against SENP3, the seed-corrected z-score is -2.41.

With UGAAUAAUGAAGUAUCCUG against AMPH, the seed-corrected z-score turned out to be -0.174.

Sequence UAUUACUCAGCAGCUUUGC against TIPIN displayed a seed-corrected z-score of -0.378.

In the case of UAAGUUGCAUGCCUGGUCA against RIMKLA, the seed-corrected z-score was -3.91.

In turn, UAAUCUCCUUCUUUAGGUC against CNOT3 displayed a seed-corrected z-score of 1.42.

For UAAAGGGAACGAAACACCC against HSPA1B, the seed-corrected z-score is 1.45.

UCUCUUCAUACUUAUUAGC against TEX43 returned a seed-corrected z-score of -2.3.

Regarding UUACUUUUAGUUCAUACAG against SOX1, the seed-corrected z-score is -0.0466.

For the sequence UCCGGAUACACUUCACUAC against ANXA6, the seed-corrected z-score is -0.467.

The sequence UUUGUUCAUCACGAAAGUC against SDHAF3 returned a seed-corrected z-score of -0.383.

The sequence UUUGCAGUCGCAAUAGUCA against PRKCSH had a seed-corrected z-score of -0.0915.

In the case of UUUCGGUACGUGUAGUAGC against STRA6, the seed-corrected z-score was 0.803.

UUUGCGGUCAGGUUUCACC against MTNR1A yielded a seed-corrected z-score of -0.693.

Turning to AUAGUUGCAAUCAAACGAG against SFT2D2, the seed-corrected z-score was -3.87.

UUUCUGAGGAGACAACUCU against ANKRD36B came in with a seed-corrected z-score of 0.345.

The sequence UUGGACAAAAGAUAAGAGC against SNRNP40 had a seed-corrected z-score of -0.258.

On to AUAGGAAGAACUCUGUUUG against SCHIP1, for which the seed-corrected z-score is -2.03.

With UGUCCUACCACAGUCUUCA against LINC00703, the seed-corrected z-score was determined as -0.2.

Sequence AAUACUCUCAGUUCGAAUG against TXNDC15 displayed a seed-corrected z-score of 0.939.

UCCAUGGUACUUCUUAUGC against TMEM127 showed a seed-corrected z-score of -2.9.

The sequence UAUGUAACUUUGAUGAGAG against CEACAM22P displayed a seed-corrected z-score of 0.0194.

Regarding UUCAGGGCGAGGUAAUCCU against HLA-G, the seed-corrected z-score was found to be -0.165.

Regarding UUCAGUUGAAUUCCAAAGG against ARHGAP28, the seed-corrected z-score is 0.997.

Sequence AAUUAGAUUACCUAAACAC against CDKL2 yielded a seed-corrected z-score of 0.926.

UCAUGAUCUAUGUAGCCCG against ODF3L1 showed a seed-corrected z-score of -2.53.

For the sequence AAUGAUCACAUCGAUAGUG against SGMS2, the seed-corrected z-score is -2.21.

In turn, UUCCCGUAAACUUUCUCGC against KLF13 returned a seed-corrected z-score of 0.162.

AACUCUAUCUUGUAAAGGC against ZKSCAN3: the seed-corrected z-score is 0.0258.

UUGCUAAACAGGGCCUUGC against MCRS1 showed a seed-corrected z-score of 1.49.

UAUCAUAUUUAAGAGACUG against TSSC1 came in with a seed-corrected z-score of 0.912.
